The record followed here is PubChem BioAssay (NCATS).

Structures are written as SMILES. “And” between values parts separate entries of the source, which are not always exact repeats. Identical values can stand only once. Results filed as inconclusive are left out. The source made the active and inactive calls. Calls follow the shape of the dose curve; as a rule, active = well fitted curve in the direction sought with a large enough effect; inconclusive = small, poorly fitted or top-dose-only effect, or another doubt; inactive = no such curve, though single readings can be large; an effect the other way counts as inactive or inconclusive.

Experiment [1] addresses Cytochrome P450 2C9 (Homo sapiens) (UniProt P11712). In words: qHTS Assay for Inhibitors and Substrates of Cytochrome P450 2C9 (AID 883). Also: nearly all actives have a fitted effect of over 60% in size. Also: potency is read from the fitted curve at half-maximal effect. As to activity change, negative = inhibition: % is scaled to controls: 0 for no effect and ±100 for the full control effect. Summed up:
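CYP2C9 deoxyluciferin hydroxylation, 37C, 60 min with NADPH regeneration; 10nM enzyme, 100uM Luciferin-H (KM). Glo detection reagent stopped reaction; luminescence normalized to sulphaphenazole (57uM) full inhibition.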
On the technique in general: In qHTS, concentration-response curves come from the screen itself.

The target in experiment [2] is Cytochrome P450 3A4 (Homo sapiens) (UniProt P08684). In words: qHTS Assay for Inhibitors and Substrates of Cytochrome P450 3A4 (AID 884). Also: nearly all actives have a fitted effect of over 50% in size. Also: potency is read from the fitted curve at half-maximal effect. As to activity change, negative = inhibition: series mostly up to about 57 µM; % is scaled to controls: 0 for no effect and ±100 for the full control effect. Summed up: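 Luminescent readout of luciferin produced by CYP3A4 (20 nM) dealkylation of Luciferin-PPXE, 25 uM (its KM). NADPH-driven reaction ran 60 min at RT after 10 min compound preincubation; data scaled to 57 uM ketoconazole as 100% inhibition.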

Experiment [3] shares this target. Nature of the experiment: qHTS Assay for Activators of Cytochrome P450 3A4 (AID 885). Also: nearly all actives have a fitted effect of over 65% in size. Summed up:
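Luminescent readout of luciferin formed from 25 uM Luciferin-PPXE (KM level) by 20 nM CYP3A4 in 200 mM KPO4, with 60 min NADPH-driven reaction at room temperature after 10 min compound exposure. Ketoconazole (57 uM) defined 100% inhibition.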

Experiment [4] has as its target Cytochrome P450 2D6 (Homo sapiens) (UniProt P10635). Nature of the experiment: qHTS Assay for Inhibitors and Substrates of Cytochrome P450 2D6 (AID 891). Also: nearly all actives have a fitted effect of over 60% in size. Also: potency is read from the fitted curve at half-maximal effect.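 As to activity change, negative = inhibition: luciferin methyl ether substrate demethylated by CYP2D6 with NADPH regeneration; % is scaled to controls: 0 for no effect and ±100 for the full control effect.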 Summed up: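 Luminescent read-out of luciferin formed by 5 nM human CYP2D6 demethylating 30 uM Luciferin-ME EGE (Km level) over 60 min at room temperature after NADPH regeneration addition. Data normalized to full inhibition by 1.43 uM quinidine.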

Experiment [5] concerns the target Cytochrome P450 2C19 (Homo sapiens) (UniProt P33261). In words: qHTS Assay for Inhibitors and Substrates of Cytochrome P450 2C19 (AID 899). Also: nearly all actives have a fitted effect of over 60% in size. Also: potency is read from the fitted curve at half-maximal effect. Summed up: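 In 50mM KPO4, the reaction held 5nM enzyme and KM-level (10uM) Luciferin-H EGE; it ran 60 min at 37C after NADPH regeneration and a 10 min compound preincubation. Luminescence values were scaled to 57uM ketoconazole as complete inhibition.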

Cytochrome P450 2C9 (Homo sapiens), sequence (P11712 whole entry, looked up): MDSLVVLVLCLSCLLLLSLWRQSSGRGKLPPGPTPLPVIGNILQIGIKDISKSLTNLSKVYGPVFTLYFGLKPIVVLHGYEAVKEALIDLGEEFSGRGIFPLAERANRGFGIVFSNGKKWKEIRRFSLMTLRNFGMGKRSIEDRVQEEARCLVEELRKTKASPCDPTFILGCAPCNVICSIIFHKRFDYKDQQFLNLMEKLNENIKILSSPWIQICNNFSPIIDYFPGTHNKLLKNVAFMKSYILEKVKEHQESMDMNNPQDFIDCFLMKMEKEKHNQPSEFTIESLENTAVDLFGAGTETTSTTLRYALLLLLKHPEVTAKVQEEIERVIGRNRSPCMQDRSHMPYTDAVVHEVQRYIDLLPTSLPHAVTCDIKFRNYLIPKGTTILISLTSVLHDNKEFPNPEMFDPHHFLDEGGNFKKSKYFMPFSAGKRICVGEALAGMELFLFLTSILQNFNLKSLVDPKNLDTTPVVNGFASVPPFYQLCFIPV
Cytochrome P450 2D6 (Homo sapiens), sequence (P10635 whole entry, looked up): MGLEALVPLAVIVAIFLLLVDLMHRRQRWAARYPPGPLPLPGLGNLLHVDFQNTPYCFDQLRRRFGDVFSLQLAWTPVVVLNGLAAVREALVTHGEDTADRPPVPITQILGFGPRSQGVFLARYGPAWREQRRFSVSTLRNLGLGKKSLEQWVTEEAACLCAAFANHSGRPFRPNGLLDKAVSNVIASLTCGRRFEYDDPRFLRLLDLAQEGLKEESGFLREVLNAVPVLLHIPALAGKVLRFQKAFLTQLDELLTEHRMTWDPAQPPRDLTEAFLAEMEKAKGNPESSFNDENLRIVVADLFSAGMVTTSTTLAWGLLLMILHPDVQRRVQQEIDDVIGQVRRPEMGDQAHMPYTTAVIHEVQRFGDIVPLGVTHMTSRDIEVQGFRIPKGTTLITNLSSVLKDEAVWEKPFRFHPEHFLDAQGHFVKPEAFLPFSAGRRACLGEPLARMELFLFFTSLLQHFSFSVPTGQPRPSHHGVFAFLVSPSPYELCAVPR
Cytochrome P450 2C19 (Homo sapiens), sequence (P33261 whole entry, looked up): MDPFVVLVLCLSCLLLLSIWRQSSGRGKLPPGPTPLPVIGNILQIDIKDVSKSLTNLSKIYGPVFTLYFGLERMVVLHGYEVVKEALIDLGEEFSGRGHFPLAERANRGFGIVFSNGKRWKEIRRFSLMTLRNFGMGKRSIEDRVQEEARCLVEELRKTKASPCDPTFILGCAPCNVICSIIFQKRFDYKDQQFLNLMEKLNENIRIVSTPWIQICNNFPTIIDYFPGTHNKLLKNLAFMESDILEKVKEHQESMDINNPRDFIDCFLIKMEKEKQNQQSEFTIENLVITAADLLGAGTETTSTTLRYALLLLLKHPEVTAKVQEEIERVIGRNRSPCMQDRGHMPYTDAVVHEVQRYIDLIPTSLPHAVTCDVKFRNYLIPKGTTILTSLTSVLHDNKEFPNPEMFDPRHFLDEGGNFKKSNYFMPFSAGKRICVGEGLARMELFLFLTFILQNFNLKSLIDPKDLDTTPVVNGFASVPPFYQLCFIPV
Cytochrome P450 3A4 (Homo sapiens), sequence (P08684 whole entry, looked up): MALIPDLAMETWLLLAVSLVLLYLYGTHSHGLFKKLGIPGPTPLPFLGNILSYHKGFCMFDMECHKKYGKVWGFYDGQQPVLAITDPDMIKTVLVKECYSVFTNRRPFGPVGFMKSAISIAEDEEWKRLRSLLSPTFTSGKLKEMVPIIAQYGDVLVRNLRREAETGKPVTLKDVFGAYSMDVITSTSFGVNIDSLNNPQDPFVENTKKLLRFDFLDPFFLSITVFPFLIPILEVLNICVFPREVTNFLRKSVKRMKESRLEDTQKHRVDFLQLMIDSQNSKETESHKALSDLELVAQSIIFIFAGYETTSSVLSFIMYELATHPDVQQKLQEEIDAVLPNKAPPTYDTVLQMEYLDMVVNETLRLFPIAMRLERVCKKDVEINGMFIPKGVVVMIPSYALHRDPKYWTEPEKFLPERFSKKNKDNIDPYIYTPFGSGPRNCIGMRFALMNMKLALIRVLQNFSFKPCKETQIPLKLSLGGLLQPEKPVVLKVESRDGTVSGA

Turning to `COc1cccc([C@@H]2Oc3ccc(OC)cc3/C(=N/O[C@@H](C)CN3CCCCc4nc(C)c(C)cc43)[C@@H]2O)c1`, the Potency in experiment [1] is 1.58 µM (active); in experiment [2], 3.98 µM (active). Moreover, the activity change, positive = activation in experiment [3] was -96.4% [at 11.4 µM] (inactive).
As for `COC(=O)NC(/C(C(=O)OC)=C(\C)NCc1ccccc1)c1cccc(C)c1` (stereo not given), in experiment [1], the Potency result is “inactive”. In addition, the activity change, negative = inhibition in experiment [2] is -22.4% [at 11.4 µM] (inactive).
On to `COC(=O)[C@H](CCSC)NC(=O)C/C=C\[C@@H](C)CO`, for which the Potency result in experiment [1] was “inactive”.
As to `COC(=O)C1=C(C)N(Cc2ccccc2)C2=C3C(=O)OCCC3[C@@](O)(C(=O)OC)C(=O)N2C1c1ccccc1` (stereo not given in full), the Potency result in experiment [1], in experiment [4] and in experiment [5] was “inactive” each time. Further, the Potency in experiment [2] was 3.98 µM (active). Also, the activity change, positive = activation in experiment [3] was -61.3% [at 11.4 µM] (inactive).
For the compound `COC(=O)C1=C(C)N(Cc2ccccc2)C2=C3C(=O)CCCC3[C@@](O)(C(=O)OC)C(=O)N2C1c1ccccc1` (stereo not given in full), the Potency entry in experiment [1], in experiment [4] and in experiment [5] was “inactive” throughout. The activity change, negative = inhibition in experiment [2] is -20% [at 11.4 µM] (inactive). Further, in experiment [3], the activity change, positive = activation was -36% [at 11.4 µM] (inactive).
As to `CCCCC#CC1C=CC(OC(C)=O)C(COC(C)=O)O1` (stereo not given), the Potency result in experiment [1] and in experiment [4] was “inactive” each time. Besides, in experiment [2], the Potency was 2.51 µM (active). In experiment [3], the activity change, positive = activation was -63.9% [at 11.4 µM] (inactive).
Turning to `CCCCCCC#CC1C=CC(OC(=O)OCC)C(COC(=O)OCC)O1` (stereo not given), the Potency result in experiment [1] and in experiment [4] was “inactive” each time. In addition, the Potency was 3.98 µM (active) in experiment [2] and 2 µM (active) in experiment [5]. Besides, the activity change, positive = activation in experiment [3] was -78% [at 11.4 µM] (inactive).
Consider `COC(=O)C1=C2N(Cc3ccccc3)C(C)=C(C(=O)OC)C(c3ccccc3)N2C(=O)[C@](O)(C(=O)OC)C1` (stereo not given in full), for which the Potency result in experiment [1], in experiment [4] and in experiment [5] was “inactive” throughout. Also, the activity change, negative = inhibition in experiment [2] was -26.5% [at 11.4 µM] (inactive). Further, the activity change, positive = activation in experiment [3] was -51.3% [at 11.4 µM] (inactive).
Consider `CC(=O)OCC1OC(C#CCCCc2ccccc2)C=CC1OC(C)=O` (stereo not given), for which the Potency entry in experiment [1] and in experiment [5] was “inactive” in each case. The Potency in experiment [2] was 3.98 µM (active); in experiment [4] it was 3.98 µM (active) and 3.16 µM (active). Also, the activity change, positive = activation in experiment [3] is -71.4% [at 11.4 µM] (inactive) and -59.5% [at 11.4 µM] (inactive).
With `CC1CCC2C(=O)N3C(CCC(C)[C@@H]3c3cccc(N4CCOCC4)c3)C(=O)N2C1c1cccc(N2CCOCC2)c1` (stereo not given in full), the Potency entry in experiment [1], in experiment [4] and in experiment [5] was “inactive” each time. Moreover, the Potency in experiment [2] was 3.98 µM (active). The activity change, positive = activation in experiment [3] was -62.4% [at 11.4 µM] (inactive).
For the compound `C/C=C/OC(=O)NC(c1ccccc1)[C@@]1(C(=O)OC)CCCC1=O` (stereo not given in full), the Potency result in experiment [1] and in experiment [4] was “inactive” each time. Also, the Potency in experiment [2] was 1 µM (active); in experiment [5] it was 1.26 µM (active). Moreover, the activity change, positive = activation in experiment [3] was -81.6% [at 11.4 µM] (inactive).
On to `COc1ccc(OCC2Cc3c(-c4ccccc4)nc4c(c3CO2)CN(CCOc2ccccc2)CC4)cc1` (stereo not given), for which the Potency entry in experiment [1], in experiment [4] and in experiment [5] was “inactive” in each case. Further, the Potency in experiment [2] was 3.98 µM (active). Also, the activity change, positive = activation in experiment [3] was -83.6% [at 11.4 µM] (inactive).
Turning to `COc1ccc(/C=C/NC(=O)Cc2ccc(OC)c(OC)c2)cc1`, the Potency entry in experiment [1], in experiment [4] and in experiment [5] was “inactive” throughout. Also, the Potency in experiment [2] is 3.16 µM (active). For the same compound, the activity change, positive = activation in experiment [3] is -57.1% [at 11.4 µM] (inactive) and -101% [at 11.4 µM] (inactive).
Regarding `CC(=O)OCC1OC(C#Cc2ccccc2Cl)C=CC1OC(C)=O` (stereo not given), the Potency entry in experiment [1] and in experiment [4] was “inactive” throughout. Further, the Potency in experiment [2] was 3.98 µM (active); in experiment [5], 3.16 µM (active). In experiment [3], the activity change, positive = activation was -76.5% [at 11.4 µM] (inactive).
